Source: PubChem BioAssay (NCATS)
Records with an inconclusive call do not appear. Unmarked numbers belong to inactive results. Calls of active or inactive are those of the source. The call rests on the fitted dose curve; in most records, active means well fitted inhibition curve with a large enough effect; inconclusive means small, poorly fitted or top-dose-only effect; inactive means flat fitted curve, though single readings scatter.

assay: P-glycoprotein substrates identified in KB-8-5-11 adenocarcinoma cell line, qHTS therapeutic library screen (AID 1346987); conditions: KB-8-5-11 (P-gp overexpressing) viability, CellTiter-Glo, 72 h; series mostly up to 44.5 µM; activity change, negative = cytotoxicity: at the top concentration; further: nearly all actives have a fitted effect of over 65% in size
In short: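 KB-8-5-11, a colchicine-selected P-gp-overexpressing KB-3-1 subline, was grown without colchicine for the assay. Cells were seeded at 500 cells/well, dosed in concentration-response and incubated 72 h at 37 degree C, 5% CO2. Viability was read by CellTiter-Glo luminescence.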
On the % scale 0 is the no-effect control and ±100 the full control effect; potency means the concentration at half of the fitted maximal effect.

| SMILES | activity change, negative = cytotoxicity | outcome | Potency |
| --- | --- | --- | --- |
| O=C(C(c1ccccc1)c1ccccc1)N1CCN(CC(O)COc2cccc3ncccc23)CC1 (stereo not drawn) | -26.3% |  |  |
| Cc1cc(C(=O)Nc2cccc(C(=O)Nc3cccc(C(F)(F)F)c3)c2)on1 | 4.26% |  |  |
| O=C(O)c1cn(C2CC2)c2cc(N3C[C@@H]4C[C@H]3CN4)c(F)cc2c1=O |  | inactive |  |
| CC(C)(C)CCN1C[C@@H]2C(CNC(=O)c3cc(Cl)cc(Cl)c3)[C@@H]2C1 (stereo partly drawn) | -23.6% |  |  |
| O=C(Nc1ccccc1)N1CCN(Cc2ccc3ccccc3n2)CC1 | -11.9% |  |  |
| Cn1cc(S(=O)(=O)c2ccc(Cl)cc2)c2cccc(N3CCNCC3)c21 |  |  | 20.6 µM (active) |
| CCN1CCN(Cc2ccc(NC(=O)c3ccc(C)c(NC(=O)c4cncc(-c5cccs5)c4)c3)cc2C(F)(F)F)CC1 |  |  | 7.31 µM (active) |
| Cc1noc(-c2ccc(-c3ccc(CC(=O)O)cc3)cc2)c1NC(=O)O[C@H](C)c1ccccc1 | -8.09% |  |  |
| COC(=O)/C=C/C12COC(C)(C)C1C(O)C(OC(C)=O)C1(C)C2CCC2(C)C(c3ccoc3)OC(=O)C3OC321 (stereo not drawn) | 0.389% [at 17.3 µM] |  |  |
| O=C(OC[C@H]1O[C@H](O[C@]2(CO)O[C@H](CO)[C@@H](O)[C@@H]2O)[C@H](O)[C@@H](O)[C@@H]1O)c1ccccc1 |  | inactive [at 17.3 µM] |  |
| CC12CCC(OC3OC(CO)C(O)C(OC4OC(CO)C(O)C(O)C4O)C3O)CC1=CCC1C2CCC2(C)/C(=C3/COC(=O)C3)CCC12O (stereo not drawn) | -2.53% [at 17.3 µM] |  |  |
| CC1OC(OC2C(OC3C(O[C@H]4CC[C@@]5(C)C(CC[C@]6(C)C5C(=O)C=C5C7CC(C)(C)CC(O)[C@]7(C)CC[C@]56C)C4(C)C)OC(C(=O)O)C(O)C3O)OCC(O)C2O)C(O)C(O)C1O (stereo partly drawn) | 7.36% [at 9.29 µM] |  |  |
| CC(=O)CCC1=C(C)C(O[C@@H]2O[C@H](CO)[C@@H](O)[C@H](O)[C@H]2O)C(O)CC1(C)C (stereo partly drawn) |  | inactive |  |
| NC(=O)c1cnc(NCCc2ccc(O)c(Cl)c2)nc1NCc1ccccc1 |  |  | 10.3 µM (active) |
| CC12CCC(C(OC3OC(COC4OCC(O)(CO)C4O)C(O)C(O)C3O)C1)C(C)(C)O2 (stereo not drawn) |  | inactive [at 17.3 µM] |  |
| Cc1ccc([N+](=O)[O-])cc1S(=O)(=O)N(C)/N=C/c1cnc2ccc(Br)cn12 |  |  | 0.231 µM (active) |
| COc1c2c(cc3c1-c1c(cc4c(c1OC)OCO4)CC(C)C(C)C3)OCO2 (stereo not drawn) | -4.87% |  |  |
| CC1=C2C3OC(=O)C(C)C3(O)CCC2(C)CCC1O (stereo not drawn) | 5.71% |  |  |
| Cc1ccc(C(=O)N(CCCN)C(c2nc3cc(Cl)ccc3c(=O)n2Cc2ccccc2)C(C)C)cc1 (stereo not drawn) |  |  | 0.517 µM (active) |
| COc1ccc(F)cc1-c1cc(NC(=O)[C@@H]2CCCNC2)ncc1Cl |  |  | 0.326 µM (active) |
| C[C@@H]1O[C@@H](O[C@H]2[C@H](OC(=O)[C@]34CCC(C)(C)C[C@H]3C3=CCC5[C@@]6(C)C[C@H](O)[C@H](O[C@@H]7O[C@H](CO)[C@@H](O)[C@H](O)[C@H]7O)[C@@](C)(CO)C6[C@H](O)C[C@@]5(C)[C@]3(C)CC4)OC[C@H](O)[C@@H]2O)[C@H](O)[C@H](O)[C@H]1O[C@@H]1OC[C@@H](O)[C@H](O[C@@H]2OC[C@](O)(CO)[C@H]2O)[C@H]1O (stereo partly drawn) | 6.69% [at 9.29 µM] |  |  |
| CC(=O)OC1CC2(C)C3=CCC4(C)C5C(O)C(O)C(C(C)C)C5(C)CCC4(C)C3CCC2C(C)(C)C1OC1OC(CO)C(O)C(O)C1O (stereo not drawn) |  | inactive [at 17.3 µM] |  |
| CCOc1cc2ncc(C#N)c(Nc3ccc(F)c(Cl)c3)c2cc1NC(=O)/C=C/CN(C)C |  |  | 3.26 µM (active) |
| C=C1C(=O)O[C@@H]2/C=C(\C)C(=O)/C=C/[C@](C)(O)C[C@@H](OC(=O)C(C)C)[C@@H]12 |  |  | 4.53 µM (active) |
| COc1cc(C)c(C(=O)O[C@H]2[C@@H](OC(C)=O)[C@H](n3ccc(=O)[nH]c3=O)O[C@@H]2CO)c(OC)c1 |  | inactive [at 17.3 µM] |  |
| CC1(C)CC2C(O)c3cocc3CC(C)(O)C2C1 (stereo not drawn) |  | inactive |  |
| CC(C)(O[C@@H]1O[C@H](CO)[C@@H](O)[C@H](O)[C@H]1O)C(OC(=O)/C=C\c1ccc(O)cc1)C(=O)OCc1ccc(O[C@@H]2O[C@H](CO)[C@@H](O)[C@H](O)[C@H]2O)cc1 (stereo partly drawn) | 4.28% [at 17.3 µM] |  |  |
| CO[C@H]1C[C@@H]2CC[C@@H](C)[C@@](O)(O2)C(=O)C(=O)N2CCCC[C@H]2C(=O)O[C@H]([C@H](C)C[C@@H]2CC[C@@H](OP(C)(C)=O)[C@H](OC)C2)CC(=O)[C@H](C)/C=C(\C)[C@@H](O)[C@@H](OC)C(=O)[C@H](C)C[C@H](C)/C=C/C=C/C=C/1C | -25.4% [at 17.3 µM] |  |  |
